The record followed here is PubChem BioAssay AID1851 (National Center for Advancing Translational Sciences (NCATS), 2009).

The whole screen tested about 16,000 compounds, of which about 5,100 (32%) were called active. Another 25% or so got no clear call; they are omitted. The list shows a part of the results. A number with no mark means an inactive call. Calls come from the whole dose curve; as a rule, active = well fitted curve in the direction sought with a large enough effect; inconclusive = small, poorly fitted or top-dose-only effect, or effect the other way; inactive = no such curve, though single readings can be large or run the other way.
% is set by controls: 0 for no effect and ±100 for the full control effect.

Sequence of Cytochrome P450 3A4 (Homo sapiens) (P08684 whole entry, looked up): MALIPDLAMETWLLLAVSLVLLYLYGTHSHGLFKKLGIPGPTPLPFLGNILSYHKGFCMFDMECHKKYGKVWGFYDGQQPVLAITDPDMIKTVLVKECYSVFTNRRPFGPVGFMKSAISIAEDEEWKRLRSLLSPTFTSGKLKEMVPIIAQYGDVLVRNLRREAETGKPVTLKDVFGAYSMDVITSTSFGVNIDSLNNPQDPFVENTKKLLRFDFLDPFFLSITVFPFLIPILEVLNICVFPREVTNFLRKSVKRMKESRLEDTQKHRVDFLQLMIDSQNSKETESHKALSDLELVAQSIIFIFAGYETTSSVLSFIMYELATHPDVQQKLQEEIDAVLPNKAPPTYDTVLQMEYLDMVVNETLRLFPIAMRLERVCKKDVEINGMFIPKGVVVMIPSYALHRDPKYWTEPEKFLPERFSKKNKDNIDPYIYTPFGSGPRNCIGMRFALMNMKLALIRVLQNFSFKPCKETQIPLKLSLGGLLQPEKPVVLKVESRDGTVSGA

This assay concerns the target Cytochrome P450 3A4 (Homo sapiens) (UniProt P08684). In words: Cytochrome panel assay with activity outcomes. The note with it: recombinant CYP, pro-luciferin dealkylation, luminescence, p450-cyp3a4; series mostly up to 57.1 µM; activity, negative = inhibition: at the top concentration.
On to `Cc1ccc(-c2nc3ccccc3c(=O)n2-c2ncccc2C)cc1`, for which the “activity, negative = inhibition” value is -6.07% [at 2.29 µM].

As to `NCCc1ccc(S(=O)(=O)O)cc1[N+](=O)[O-]`, the activity, negative = inhibition is -7.4% [at 11.4 µM].

The term AC50 denotes the concentration at which the activity in the assay is half-maximal. In the case of `CCCCN1C(=O)C(C2c3ccccc3C(=O)N2Cc2ccccc2)C(=O)NC1=S` (centres undefined), the half-maximal activity concentration (AC50) is 2.51 µM (active).

On to `Cc1cc(C)cc(NC(=S)NC2CC3CCC(C2)N3Cc2ccco2)c1` (centres undefined), for which the “activity, negative = inhibition” value was -17.6%.

Regarding `COc1ccc(NC(=O)N2CCCC3(CCN(C(=O)Oc4ccccc4)CC3)C2)cc1`, the concentration at half-maximal activity (AC50) is 12.6 µM (active).

As for `CC(C)(O)/C=C\C(=O)[C@](C)(O)[C@H]1[C@H](O)C[C@]2(C)[C@@H]3CC=C4[C@@H](C=C(O)C(=O)C4(C)C)[C@]3(C)C(=O)C[C@@]12C`, the concentration at half-maximal activity (AC50) was 0.398 µM (active).

Consider `O=C(O)[C@@H](O)[C@@H](O)[C@@H]1[O][Sb][O][C@@H]1CO`, for which the activity, negative = inhibition is -1.25% [at 11.4 µM].

On to `CN1[C@@H]2CC[C@H]1CC(OC(=O)c1cc(Cl)cc(Cl)c1)C2` (some centres undefined), for which the “activity, negative = inhibition” value is -16.8%.

As for `CCCN(CCC)CCc1c[nH]c2ccc(C(N)=O)cc12`, the “activity, negative = inhibition” value was 11.3%.

Regarding `CCCCCCC[n+]1ccc(-c2cc[n+](CCCCCCC)cc2)cc1`, the activity, negative = inhibition entry is “inactive”.

Regarding `CCNC[C@H](O)c1cccc(O)c1`, the activity, negative = inhibition was -7.75% [at 25.6 µM].

Take `c1cc(C2N3CCCN2CC3)ccn1` (centres undefined): the activity, negative = inhibition is -11.6% [at 11.4 µM].

For `CN1C(=O)COc2c(C(=O)N[C@@H]3CN4CCC3CC4)cc(Cl)cc21`, the “activity, negative = inhibition” value is -5.69%.

Turning to `C[C@@]12C=CC(=O)C=C1CC[C@@H]1C2=CC[C@]2(C)[C@@H]1CC[C@H]2C(=O)CN1CCN(c2cc(N3CCCC3)nc(N3CCCC3)n2)CC1`, the concentration at half-maximal activity (AC50) was 3.16 µM (active).

For `O=[N+]([O-])c1cc(O)c(O)c([N+](=O)[O-])c1`, the activity, negative = inhibition result is “inactive”.

Regarding `N=C1c2ccccc2CN1NC(=O)c1ccc(Cl)cc1`, the “activity, negative = inhibition” value was -1.51%.

Take `Cc1ccc2c(c1)C1CN(C)CCC1N2C(=O)Nc1cccc(Cl)c1` (centres undefined): the “activity, negative = inhibition” value was -26.5%.

Consider `O=C(NCP(=O)(O)O)c1cccnc1`, for which the activity, negative = inhibition was -14.3% [at 11.4 µM].

As for `NCCc1c[nH]c2ccc(C(N)=O)cc12`, the activity, negative = inhibition result was “inactive”.

With `CC(O)(CS(=O)(=O)c1cccc(C(F)(F)F)c1)C(=O)Nc1cccc(C(F)(F)F)c1` (centres undefined), the half-maximal activity concentration (AC50) was 1.41 µM (active).

Turning to `CN(C)C(=O)Oc1ccc[n+](C)c1`, the “activity, negative = inhibition” value was 0.854%.

As for `NCCCNCCSP(=O)(O)O`, the “activity, negative = inhibition” value was 5.35%.

For the compound `CC[C@@H](CO)NC(=O)[C@H]1C=C2c3cccc4c3c(cn4C)C[C@H]2N(C)C1`, the “activity, negative = inhibition” value is -23.2%.

As to `CCCN1CCC[C@@H]2Cc3nc(N)ncc3C[C@H]21`, the “activity, negative = inhibition” value is -16.7%.

In the case of `O=C(O)CS(=O)(=O)C(c1ccccc1)c1ccccc1`, the “activity, negative = inhibition” value was 2.64% [at 11.4 µM].

With `COC1=C(C)C(=O)c2c(c(COC(N)=O)c3n2C[C@@H]2[C@@H]3N2C)C1=O` (some centres undefined), the activity, negative = inhibition is -20.6% [at 11.4 µM].

Turning to `C/C(=C\C=C/[C@@H](C)C(=O)O)[C@H]1CN[C@H](C(=O)O)[C@@H]1CC(=O)O`, the “activity, negative = inhibition” value was -6.56%.

For `C=C(C)[C@H]1CN[C@H](C(=O)O)[C@@H]1CC(=O)O`, the “activity, negative = inhibition” value was -13.9%.

Regarding `N=C(N)n1cc(/C=N\N=C(N)N)cn1`, the activity, negative = inhibition was -16.6% [at 11.4 µM].

With `O=C(O)Cc1cccnc1C(=O)O`, the activity, negative = inhibition entry is “inactive”.

For the compound `Cc1ccc(N=Nc2c(O)[nH]c(=O)[nH]c2=O)c([N+](=O)[O-])c1`, the “activity, negative = inhibition” value is 14.9%.

With `CCCCCC[C@H]1C(=O)O[C@H](C)[C@H](NC(=O)c2cccc(NC=O)c2O)C(=O)O[C@@H](C)[C@H]1OC(=O)CC(C)C`, the AC50 is 5.01 µM (active).

Turning to `c1cncc(CNc2cc(-c3ccc4c(c3)OCO4)ncn2)c1`, the half-maximal activity concentration (AC50) is 0.794 µM (active).

Turning to `C[N+](C)(C)CCCCCCCCCC[N+](C)(C)C`, the “activity, negative = inhibition” value was -7.31%.

As for `c1cc2cc(c1)C[n+]1ccc(c3ccccc31)NCc1ccc(cc1)CNc1cc[n+](c3ccccc13)C2`, the “activity, negative = inhibition” value is 11.2%.

In the case of `c1ccc2c(N3CCNCC3)cccc2c1`, the “activity, negative = inhibition” value was -7.57%.

Consider `CN1C2C=C3C(C#N)=C(N)C(C#N)(C#N)[C@H](c4c(F)cccc4F)[C@H]3C1CC2` (some centres undefined), for which the concentration at half-maximal activity (AC50) was 4.47 µM (active).

For the compound `Cc1sc2ccccc2c1CC1=NCCN1`, the “activity, negative = inhibition” value was -5.52%.

Take `CC[C@@H]1[C@@H]2C[C@H]3[C@H]4N(C)c5ccccc5[C@@]45C[C@@H]([C@@H]2[C@@H]5O)N3[C@H]1O`: the “activity, negative = inhibition” value is 1.61% [at 25.6 µM].

`CN1CCc2cccc(Cl)c2CC1`: the “activity, negative = inhibition” value is -2.46%.

For `CN[C@H](Cc1ccccc1)c1cccc(OC)c1O`, the activity, negative = inhibition is -2.26% [at 11.4 µM].

For the compound `COc1ccc2c(c1O)-c1c(OC)c(OC)cc3c1[C@H](C2)N(C)CC3`, the activity, negative = inhibition was -1.12% [at 25.6 µM].

Regarding `CN1[C@@H](CC(=O)c2ccccc2)CCC[C@@H]1C[C@@H](O)c1ccccc1`, the activity, negative = inhibition was -5.81% [at 25.6 µM].

With `N[C@@H](CP(=O)(O)O)C(=O)O`, the activity, negative = inhibition was -3.52% [at 11.4 µM].
